# Assay results reported in PubChem BioAssay (EPA / NIEHS).
# Inconclusive results are not listed. Active and inactive are the calls of the source. The calls were made as follows, unless noted: active = hit-call score of the fitted dose curve at least 0.9, where 1 is the maximum; inconclusive = response in the unintended direction; inactive = score below 0.9.
# Test system: not listed separately
# Assay: Tanguay_ZF_120hpf_NC_legacy: (Legacy) Oregon State University Tanguay Lab 120 Hour Post-fertilization zebrafish Assay for Notochord and Tail Malformation (AID 2283656)
# Summary of the method: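 Dechorionated 5D zebrafish, 1/well from 6 hpf; static exposure to 120 hpf, 28C, sealed, dark; final DMSO 0.64% v/v. NC scored binary (present/absent); dead embryos not scored. Fit vs DMSO baseline, gain direction.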
row,Structure (SMILES),outcome
1,CCCCCC(=O)O,inactive
2,NCC1(Cc2noc(=O)[nH]2)CCCCC1,inactive
3,CCCCCCCCCCCCCCCC,inactive
4,O=C(OCCCCCOC(=O)c1ccccc1)c1ccccc1,inactive
5,CCCCCCCCCCO,inactive
6,Cc1ccc(C(C)C)c(O)c1,inactive
7,CCCCCCCCCCCCCO,inactive
8,COCCOC[C@H](CC1(C(=O)NC2CCC(C(=O)O)CC2)CCCC1)C(=O)Oc1ccc2c(c1)CCC2 (some centres undefined),inactive
9,CCCCCCCC=O,inactive
10,CCCCOC(=O)CCCCCCCCC(=O)OCCCC,inactive
11,CCCc1cc(=O)[nH]c(=S)[nH]1,inactive
12,CCCCC(CC)COC(=O)CC(C(=O)OCC(CC)CCCC)S(=O)(=O)O (centres undefined),inactive
13,Cc1ccc2ncccc2c1,inactive
14,CC1=C(/C=C/C(C)=C/C=C/C(C)=C/CO)C(C)(C)CCC1,inactive
15,CCOc1ccc2c(c1)C(C)=CC(C)(C)N2,inactive
16,COc1cc(-c2nc(NC(=O)c3cc4cc(C)cc(C)c4n3CC(=O)O)sc2CCC2CCCCC2)c(OC)cc1Cl,inactive
17,O=C(O)CCCCC(=O)O,inactive
18,Cc1ccccc1Cl,inactive
19,C[Si]1(C)O[Si](C)(C)O[Si](C)(C)O[Si](C)(C)O1,inactive
20,Cc1nc(C)nc(N2C[C@@H](C)N(c3ccnc([C@@H](C)O)n3)[C@@H](C)C2)n1,inactive
21,CCCCCCCCCCCC(=O)OC,inactive
22,NCCO,inactive
23,c1cc(-c2ccncc2)ccn1,inactive
24,CCOC(=O)C(C)(C)Oc1ccc(Cl)cc1,inactive
25,CC=Cc1ccc(O)c(OC)c1,inactive
26,O=C(N[C@@H](Cc1ccccc1)[C@@H](O)C(=O)N1C[C@@H](O)[C@@H](O)C1)c1cc2cc(Cl)ccc2[nH]1,inactive
27,Cc1cccc([N+](=O)[O-])c1C,inactive
28,O=[N+]([O-])C(CO)(CO)CO,inactive
29,CNC(=O)[C@H]1O[C@@H](n2cnc3c(NCc4cc(Cl)ccc4OCc4cc(C)no4)ncnc32)[C@H](O)[C@@H]1N,inactive

# Test system: Thyroperoxidase (TPO), gene 54314
# Assay: CCTE_Simmons_AUR_rTPO: CCTE's Amplex UltraRed Assay for Thyroperoxidase (TPO) Inhibition, Simmons Lab (AID 2283662);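 as to AC50: potency for loss of signal meaning inhibition of peroxidase activity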
# Summary of the method: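 Rat thyroid microsomes (5 ug protein) with 25 uM Amplex UltraRed and 300 uM H2O2 in 200 mM phosphate buffer, 30 min at 37C in dark; fluorescence 544/590 nm. Eight concentrations, 5 nM–87.5 uM final, 0.5% DMSO, triplicate biological replicates.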
Structure (SMILES),AC50,outcome
CCCc1cc(=O)[nH]c(=S)[nH]1,0.285 µM (active),–
CCCCC(CC)COC(=O)CC(C(=O)OCC(CC)CCCC)S(=O)(=O)O (centres undefined),43.8 µM (active),–
CC1=C(/C=C/C(C)=C/C=C/C(C)=C/CO)C(C)(C)CCC1,28.6 µM (active),–
CCOc1ccc2c(c1)C(C)=CC(C)(C)N2,1.48 µM (active),–
CC=Cc1ccc(O)c(OC)c1,6.14 µM (active),–
CNC(=O)[C@H]1O[C@@H](n2cnc3c(NCc4cc(Cl)ccc4OCc4cc(C)no4)ncnc32)[C@H](O)[C@@H]1N,–,inactive

# Test system: not listed separately
# Assay: CCTE_Simmons_CellTiterGLO_HEK293T: Viability Assessment in CCTE's Assays for Thyroperoxidase (TPO) Inhibition, Simmons Lab (AID 2283665);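 as to AC50: cells exposed to compound for 24 h before readout; actives reduce ATP signal below DMSO vehicle meaning cytotoxicity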
# Summary of the method: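 Cytotoxicity counter-screen: human HEK293T cells in low-serum (1% FBS) medium receive test chemical, 5 nM to 87.5 uM final, for 24 h; ATP is quantified by luciferase luminescence.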
Structure (SMILES),outcome,AC50
CCCc1cc(=O)[nH]c(=S)[nH]1,inactive,–
CCCCC(CC)COC(=O)CC(C(=O)OCC(CC)CCCC)S(=O)(=O)O (centres undefined),–,15.8 µM (active)
CC1=C(/C=C/C(C)=C/C=C/C(C)=C/CO)C(C)(C)CCC1,–,12 µM (active)
CCOc1ccc2c(c1)C(C)=CC(C)(C)N2,–,48.8 µM (active)
CC=Cc1ccc(O)c(OC)c1,inactive,–

# Test system: not listed separately
# Assay: Tanguay_ZF_120hpf_TR_legacy: (Legacy) Oregon State University Tanguay Lab 120 Hour Post-fertilization zebrafish Assay for Touch Response (AID 2283667)
# Summary of the method: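 Tropical 5D wild-type zebrafish embryos statically exposed to 120 hpf at 28°C, sealed and dark-covered, 0.64% DMSO final; touch response scored as present/absent by brightfield microscopy at 120 hpf. Trimethyltin chloride 5 uM positive control; dead embryos not scored.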
row,Structure (SMILES),outcome
1,CCCCCC(=O)O,inactive
2,NCC1(Cc2noc(=O)[nH]2)CCCCC1,inactive
3,CCCCCCCCCCCCCCCC,inactive
4,O=C(OCCCCCOC(=O)c1ccccc1)c1ccccc1,inactive
5,CCCCCCCCCCO,inactive
6,Cc1ccc(C(C)C)c(O)c1,inactive
7,CCCCCCCCCCCCCO,inactive
8,COCCOC[C@H](CC1(C(=O)NC2CCC(C(=O)O)CC2)CCCC1)C(=O)Oc1ccc2c(c1)CCC2 (some centres undefined),inactive
9,CCCCCCCC=O,inactive
10,CCCCOC(=O)CCCCCCCCC(=O)OCCCC,inactive
11,CCCc1cc(=O)[nH]c(=S)[nH]1,inactive
12,CCCCC(CC)COC(=O)CC(C(=O)OCC(CC)CCCC)S(=O)(=O)O (centres undefined),inactive
13,Cc1ccc2ncccc2c1,inactive
14,CCOc1ccc2c(c1)C(C)=CC(C)(C)N2,inactive
15,COc1cc(-c2nc(NC(=O)c3cc4cc(C)cc(C)c4n3CC(=O)O)sc2CCC2CCCCC2)c(OC)cc1Cl,inactive
16,O=C(O)CCCCC(=O)O,inactive
17,Cc1ccccc1Cl,inactive
18,C[Si]1(C)O[Si](C)(C)O[Si](C)(C)O[Si](C)(C)O1,inactive
19,Cc1nc(C)nc(N2C[C@@H](C)N(c3ccnc([C@@H](C)O)n3)[C@@H](C)C2)n1,inactive
20,CCCCCCCCCCCC(=O)OC,inactive
21,NCCO,inactive
22,c1cc(-c2ccncc2)ccn1,inactive
23,CCOC(=O)C(C)(C)Oc1ccc(Cl)cc1,inactive
24,O=C(N[C@@H](Cc1ccccc1)[C@@H](O)C(=O)N1C[C@@H](O)[C@@H](O)C1)c1cc2cc(Cl)ccc2[nH]1,inactive
25,Cc1cccc([N+](=O)[O-])c1C,inactive
26,O=[N+]([O-])C(CO)(CO)CO,inactive
27,CNC(=O)[C@H]1O[C@@H](n2cnc3c(NCc4cc(Cl)ccc4OCc4cc(C)no4)ncnc32)[C@H](O)[C@@H]1N,inactive

# Test system: not listed separately
# Assay: CCTE_Padilla_ZF_144hpf_TERATOSCORE: (Legacy) CCTE's 144 Hour Post-fertilization zebrafish Assay Teratoscore, Padilla Lab (AID 2283679; active = hit-call score of the fitted dose curve at least 0.9, where 1 is the maximum; inactive = score below 0.9;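 as to AC50: zebrafish embryos with chorions exposed by immersion from 6-8 hpf to 5 dpf with daily renewal; teratogenicity score from eye scoring of death hatching and malformations at 144 hpf; higher score means more developmental defects relative to DMSO baseline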)
# Summary of the method: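 Larvae scored by eye at 144 hpf for death, hatching and malformations after a day in clean Hanks'. Before that, daily-renewed exposure at 80 uM (0.4% DMSO, 26C) from roughly 6-8 hpf through 5 dpf, 4 embryos per chemical.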
Structure (SMILES),outcome,AC50
O=C(OCCCCCOC(=O)c1ccccc1)c1ccccc1,inactive,–
CCCCCCCCCCO,inactive,–
CC1=C(/C=C/C(C)=C/C=C/C(C)=C/CO)C(C)(C)CCC1,–,28.2 µM (active)
CCOc1ccc2c(c1)C(C)=CC(C)(C)N2,–,57.7 µM (active)
Cc1nc(C)nc(N2C[C@@H](C)N(c3ccnc([C@@H](C)O)n3)[C@@H](C)C2)n1,–,30.3 µM (active)
CCOC(=O)C(C)(C)Oc1ccc(Cl)cc1,–,2.86 µM (active)
CC=Cc1ccc(O)c(OC)c1,–,53.8 µM (active)
